Assay results from PubChem BioAssay.
Calls of active or inactive are those of the source.

Key:
[1] = small molecules captured by biotinylated probe aFSTL3 – biochemical, small-molecule microarray, fluorescence 635/667, stem cell growth factor project, primary screen (AID 1064); settings: higher = more signal;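 also: measures binding of the biotinylated anti-FSTL3 antibody to printed compounds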
[2] = binders from COS7 lysate, DM2A8 probe, primary screen, torsin A project, cell lysate, small-molecule microarray, fluorescence 635/667 (AID 1065); settings: higher = more signal, COS7 lysate expressing mutant human TOR1A
[3] = small molecules captured by biotinylated probe aFGF2 – biochemical, small-molecule microarray, fluorescence 635/667, stem cell growth factor project, primary screen (AID 1067); settings: higher = more signal;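 also: measures binding of biotinylated aFGF2 protein to printed compounds on slides; z-score merges feature fluorescence and signal-to-noise across triplicate slides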
[4] = small molecules captured by biotinylated probe aFGF10 – biochemical, small-molecule microarray, fluorescence 635/667, stem cell growth factor project, primary screen (AID 1071); settings: higher = more signal;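 also: score merges 667 nm spot intensity and signal to noise from triplicate slides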
[5] = molecular target: Neurogenic locus notch homolog protein 2 (Homo sapiens) (UniProt Q04721); test: small molecules binding Notch2 protein – biochemical, small-molecule microarray, 635 nm fluorescence, stem cell growth factors, primary screen (AID 1073); settings: higher = more signal
Sequence of Neurogenic locus notch homolog protein 2 (Homo sapiens) (Q04721 whole entry, looked up, canonical isoform): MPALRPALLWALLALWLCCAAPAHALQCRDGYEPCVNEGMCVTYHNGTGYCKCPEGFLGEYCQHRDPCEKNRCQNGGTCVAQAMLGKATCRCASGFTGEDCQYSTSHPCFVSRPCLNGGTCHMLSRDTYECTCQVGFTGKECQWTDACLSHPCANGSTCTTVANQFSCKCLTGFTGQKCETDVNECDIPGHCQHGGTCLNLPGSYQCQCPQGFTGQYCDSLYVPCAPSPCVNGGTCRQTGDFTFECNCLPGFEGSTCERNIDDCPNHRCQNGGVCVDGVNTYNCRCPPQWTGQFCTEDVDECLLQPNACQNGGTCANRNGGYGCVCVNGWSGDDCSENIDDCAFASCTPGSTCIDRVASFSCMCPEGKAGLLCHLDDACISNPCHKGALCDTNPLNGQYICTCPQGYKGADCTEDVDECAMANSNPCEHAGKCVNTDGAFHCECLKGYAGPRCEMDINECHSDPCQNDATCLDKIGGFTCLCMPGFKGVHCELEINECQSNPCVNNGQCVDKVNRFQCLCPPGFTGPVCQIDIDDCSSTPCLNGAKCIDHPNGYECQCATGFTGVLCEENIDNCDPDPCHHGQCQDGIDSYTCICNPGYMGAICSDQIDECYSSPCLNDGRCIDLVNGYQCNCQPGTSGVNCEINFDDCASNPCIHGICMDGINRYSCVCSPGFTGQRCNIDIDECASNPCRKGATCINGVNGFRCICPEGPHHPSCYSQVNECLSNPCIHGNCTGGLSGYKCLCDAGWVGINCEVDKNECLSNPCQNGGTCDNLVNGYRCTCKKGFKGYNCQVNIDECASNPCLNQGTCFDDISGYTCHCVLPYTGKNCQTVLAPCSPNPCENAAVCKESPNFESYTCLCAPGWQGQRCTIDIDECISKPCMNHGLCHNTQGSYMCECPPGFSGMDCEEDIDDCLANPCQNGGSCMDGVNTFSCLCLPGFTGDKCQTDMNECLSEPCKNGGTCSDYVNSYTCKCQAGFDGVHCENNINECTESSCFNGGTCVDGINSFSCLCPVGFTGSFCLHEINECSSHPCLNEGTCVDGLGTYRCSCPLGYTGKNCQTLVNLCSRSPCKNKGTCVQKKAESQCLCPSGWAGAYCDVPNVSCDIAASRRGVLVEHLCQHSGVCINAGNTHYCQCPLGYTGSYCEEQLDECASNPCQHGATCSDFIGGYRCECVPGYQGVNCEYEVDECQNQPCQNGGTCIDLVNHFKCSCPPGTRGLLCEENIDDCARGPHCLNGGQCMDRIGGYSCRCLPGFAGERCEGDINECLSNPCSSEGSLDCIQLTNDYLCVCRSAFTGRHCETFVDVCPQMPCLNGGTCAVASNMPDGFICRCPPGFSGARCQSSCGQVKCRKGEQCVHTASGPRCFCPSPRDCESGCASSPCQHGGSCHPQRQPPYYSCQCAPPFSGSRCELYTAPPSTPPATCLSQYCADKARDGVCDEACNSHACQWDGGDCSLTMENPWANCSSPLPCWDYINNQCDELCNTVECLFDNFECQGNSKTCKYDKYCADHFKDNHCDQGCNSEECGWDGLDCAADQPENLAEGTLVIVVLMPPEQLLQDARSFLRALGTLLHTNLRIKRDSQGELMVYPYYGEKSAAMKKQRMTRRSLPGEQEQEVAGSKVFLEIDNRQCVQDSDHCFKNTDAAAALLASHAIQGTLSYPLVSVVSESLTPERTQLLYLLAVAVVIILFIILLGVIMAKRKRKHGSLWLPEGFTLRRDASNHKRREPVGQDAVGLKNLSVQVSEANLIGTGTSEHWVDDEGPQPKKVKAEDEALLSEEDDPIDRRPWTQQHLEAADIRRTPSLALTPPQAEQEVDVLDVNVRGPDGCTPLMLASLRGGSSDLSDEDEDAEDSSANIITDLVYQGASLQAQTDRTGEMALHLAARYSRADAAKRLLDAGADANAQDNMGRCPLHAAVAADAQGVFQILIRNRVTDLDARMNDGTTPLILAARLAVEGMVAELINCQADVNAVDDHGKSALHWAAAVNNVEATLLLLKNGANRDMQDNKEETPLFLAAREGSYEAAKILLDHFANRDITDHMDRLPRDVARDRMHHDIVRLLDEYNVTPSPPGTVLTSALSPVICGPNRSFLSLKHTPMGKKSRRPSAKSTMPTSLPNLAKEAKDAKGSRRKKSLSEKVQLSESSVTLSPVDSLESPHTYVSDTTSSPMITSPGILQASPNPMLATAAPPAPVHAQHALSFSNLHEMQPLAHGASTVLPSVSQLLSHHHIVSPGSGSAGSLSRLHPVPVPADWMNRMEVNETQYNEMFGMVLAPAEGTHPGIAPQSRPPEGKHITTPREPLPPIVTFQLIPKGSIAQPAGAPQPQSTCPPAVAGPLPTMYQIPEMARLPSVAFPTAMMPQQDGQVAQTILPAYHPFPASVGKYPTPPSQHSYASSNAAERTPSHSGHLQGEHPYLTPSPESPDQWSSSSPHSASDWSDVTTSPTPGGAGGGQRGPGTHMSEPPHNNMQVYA

[6] = molecular target: Pro-neuregulin-1, membrane-bound isoform (Homo sapiens) (UniProt Q02297); test: small molecules binding neuregulin-1 protein – biochemical, small-molecule microarray, fluorescence 635/667, psychiatric disease protein project, primary screen (AID 1075); settings: NRG1 binding, 635 nm fluorescence, higher = more signal;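 also: score combines 667 nm spot fluorescence with signal to noise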
Sequence of Pro-neuregulin-1, membrane-bound isoform (Homo sapiens) (Q02297 whole entry, looked up, the tested form may be a part, canonical isoform): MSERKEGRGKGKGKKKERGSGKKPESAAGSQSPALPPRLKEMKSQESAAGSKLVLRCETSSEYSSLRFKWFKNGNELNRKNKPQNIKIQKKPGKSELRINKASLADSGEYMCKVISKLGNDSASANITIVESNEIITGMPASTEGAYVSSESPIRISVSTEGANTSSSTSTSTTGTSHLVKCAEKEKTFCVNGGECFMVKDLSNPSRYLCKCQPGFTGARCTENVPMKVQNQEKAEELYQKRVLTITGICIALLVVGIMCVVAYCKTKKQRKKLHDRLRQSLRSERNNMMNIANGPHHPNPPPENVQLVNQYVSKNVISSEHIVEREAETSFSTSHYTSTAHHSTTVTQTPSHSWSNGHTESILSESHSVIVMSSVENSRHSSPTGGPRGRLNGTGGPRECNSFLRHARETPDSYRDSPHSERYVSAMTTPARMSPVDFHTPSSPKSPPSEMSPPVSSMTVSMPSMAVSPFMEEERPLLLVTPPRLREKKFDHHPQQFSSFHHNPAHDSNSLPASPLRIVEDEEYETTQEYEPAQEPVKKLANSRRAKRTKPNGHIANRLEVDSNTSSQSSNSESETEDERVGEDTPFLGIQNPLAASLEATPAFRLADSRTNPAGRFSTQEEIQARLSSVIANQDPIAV

[7] = tested on: Neuregulin-1 EGF-like domain; test: small molecules binding NRG1 EGF domain – biochemical, small-molecule microarray, 635 nm fluorescence, primary screen (AID 1081); settings: higher = more signal;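 also: binding of the protein to compounds printed on small-molecule microarray slides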
[8] = FRG1 expression reporter modulators in myotubes – cell-based, C2C12 myotubes, firefly/Renilla luciferase, luminescence, FRG1 inhibition for FSHD, primary screen (AID 1084); settings: FRG1 promoter luciferase, higher = more signal, called active from +8 up or from −8 down
[9] = small molecules captured by biotinylated probe aFST – biochemical, small-molecule microarray, fluorescence 635/667, stem cell growth factor project, primary screen (AID 1086); settings: higher = more signal;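 also: score merges 667 nm fluorescence with signal-to-noise of each printed compound spot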
[10] = binders of probe aHhip on microarray, primary screen, stem cell growth factor project, biochemical, small-molecule microarray, fluorescence 635/667 (AID 1087); settings: higher = more signal;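 also: score merges spot fluorescence at 667nm with spot signal to noise ratio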
[11] = tested on: PRMT1 (protein arginine N-methyltransferase 1); test: small molecules binding arginine methyltransferase PRMT1 – biochemical, small-molecule microarray, 635 nm fluorescence, primary screen (AID 1088); settings: higher = more signal;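 also: binding of Prmt1 protein to compounds spotted on small-molecule microarray slides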
[12] = growth effects on S. cerevisiae YJM789 – YJM789 clinical isolate, OD600, 24 h, basal, primary screen (AID 1089); settings: higher = more signal, called active from +8 up or from −8 down;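 also: growth of clinical yeast isolate S. cerevisiae YJM 789 seeded 1000 cells per well; test concentration not given here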
[13] = S. pombe growth modifiers, basal conditions – strain 972, OD600, 24 h, no modulator, primary screen (AID 1090);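 also: basal condition with compound alone and no growth modifier present; test concentration not given here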; settings: S. pombe 972 growth, higher = more signal, called active from +8 up or from −8 down
[14] = budding yeast growth modifiers under rapamycin – strain BY4716, OD600, 96 h, primary screen (AID 1091); also: test concentration not given here; settings: S. cerevisiae BY4716 + rapamycin, higher = more signal, called active from +8 up or from −8 down
[15] = molecular target: Torsin-1A-interacting protein 2 (Homo sapiens) (UniProt Q8NFQ8); test: small molecules binding lysate-expressed LULL1 – cell lysate, human LULL1 lysate, 635/667 nm fluorescence, primary screen (AID 1092); settings: small-molecule microarray, hLULL1 lysate binding, 635 nm fluorescence; higher = more signal;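 also: probe is lysate of COS7 cells overexpressing human LULL1; score merges per-feature 667 nm fluorescence with signal-to-noise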
Sequence of Torsin-1A-interacting protein 2 (Homo sapiens) (Q8NFQ8 whole entry, looked up): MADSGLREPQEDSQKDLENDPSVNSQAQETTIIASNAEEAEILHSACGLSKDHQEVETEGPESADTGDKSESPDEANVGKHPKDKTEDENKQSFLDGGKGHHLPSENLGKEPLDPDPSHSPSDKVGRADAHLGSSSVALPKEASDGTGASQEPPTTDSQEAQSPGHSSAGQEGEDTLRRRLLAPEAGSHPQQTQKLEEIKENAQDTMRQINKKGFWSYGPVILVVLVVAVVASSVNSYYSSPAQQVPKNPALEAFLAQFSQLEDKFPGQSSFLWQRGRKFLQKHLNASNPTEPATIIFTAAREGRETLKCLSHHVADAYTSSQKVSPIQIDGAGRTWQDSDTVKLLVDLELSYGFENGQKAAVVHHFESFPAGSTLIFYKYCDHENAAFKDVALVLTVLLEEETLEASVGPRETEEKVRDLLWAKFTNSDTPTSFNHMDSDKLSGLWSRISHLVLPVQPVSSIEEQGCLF

[16] = optical density change of DRC41 E. coli – strain DRC41, OD650, 24 h, E. coli filamentation project, primary screen (AID 1093);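 also: MC1000 strain lacking acrAB efflux and sulA so SOS filamentation is blocked; test concentration not given here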; settings: E. coli DRC41 growth, higher = more signal, called active from +8 up or from −8 down
[17] = probe aLefty2 binding to arrayed compounds – biochemical, biotinylated probe, 635/667 nm fluorescence, primary screen (AID 1094); settings: small-molecule microarray, higher = more signal;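 also: score merges spot fluorescence near 667 nm with spot signal-to-noise ratio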
[18] = tested on: Noggin (protein binding on small-molecule microarray); test: small molecules binding Noggin protein – biochemical, 635/667 nm fluorescence, primary screen (AID 1095); settings: 635 nm fluorescence, higher = more signal;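 also: score merges 667 nm feature fluorescence with signal to noise over triplicate slides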
[19] = molecular target: Neurogenic locus notch homolog protein 3 (Homo sapiens) (UniProt Q9UM47); test: small molecules binding NOTCH3 protein – biochemical, 635/667 nm fluorescence, primary screen (AID 1096); settings: small-molecule microarray, 635 nm fluorescence, higher = more signal
[20] = probe aEGFR binding to arrayed compounds – biochemical, biotinylated probe, 635/667 nm fluorescence, primary screen (AID 1097); settings: small-molecule microarray, higher = more signal;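 also: probe is a biotinylated anti-EGFR antibody binding compounds printed on slides; score combines fluorescence near 667 nm and signal to noise of each spot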

## O=C1C2C=CC(C(O)c3ccc(Br)cc3)N(n3cnnc3)C2C(=O)N1Cc1ccccc1 (stereo not given)
[1]
  composite z-score: -0.0627
[2]
  composite z-score: 0.52
[3]
  composite z-score: 0.0488
[4]
  composite z-score: 0.533
[5]
  composite z-score: 1.3
[6]
  composite z-score: 0.0603
[7]
  composite z-score: 0.722
[8]
  z-score: 0.258 (inactive)
[9]
  composite z-score: 0.549
[10]
  composite z-score: 0.134
[11]
  composite z-score: 1.56
[12]
  z-score: -26.6 (active)
[13]
  z-score: -16 (active)
[14]
  z-score: 0.881 (inactive)
[15]
  composite z-score: 2.83
[16]
  z-score: -0.415 (inactive)
[17]
  composite z-score: 0.126
[18]
  composite z-score: 0.57
[19]
  composite z-score: 1.03
[20]
  composite z-score: 0.115

## O=C1O[C@H](c2ccccc2)[C@H](c2ccccc2)N2[C@H]1[C@@H](C(=O)NC[C@H](O)c1ccccc1)[C@]1(C(=O)Nc3ccc(C#CC4=CCCCC4)cc31)[C@H]2c1ccc(O)cc1
[1]
  composite z-score: 0.84
[2]
  composite z-score: 0.891
[3]
  composite z-score: 0.146
[4]
  composite z-score: 0.962
[5]
  composite z-score: 0.671
[6]
  composite z-score: 1.4
[7]
  composite z-score: 1.16
[8]
  z-score: 0.733 (inactive)
[9]
  composite z-score: 0.826
[10]
  composite z-score: -0.0618
[11]
  composite z-score: 1.55
[12]
  z-score: 0.896 (inactive)
[13]
  z-score: 0.543 (inactive)
[14]
  z-score: 1.62 (inactive)
[15]
  composite z-score: 2.59
[16]
  z-score: 2 (inactive)
[17]
  composite z-score: -0.0766
[18]
  composite z-score: 1.61
[19]
  composite z-score: 1.08
[20]
  composite z-score: 0.272

## CCCCC(=C=CC[C@H](O)c1ccccc1OCCO)C[C@H](O)c1cc(Cl)cc(Cl)c1O
[1]
  composite z-score: -0.114
[2]
  composite z-score: -0.257
[3]
  composite z-score: -0.0628
[4]
  composite z-score: 0.583
[5]
  composite z-score: 0.151
[6]
  composite z-score: 0.371
[7]
  composite z-score: 1.1
[8]
  z-score: -2.37 (inactive)
[9]
  composite z-score: 0.0025
[10]
  composite z-score: -0.226
[11]
  composite z-score: 1.1
[12]
  z-score: 0.906 (inactive)
[13]
  z-score: -1.33 (inactive)
[14]
  z-score: 0.32 (inactive)
[15]
  composite z-score: 1.3
[16]
  z-score: -0.144 (inactive)
[17]
  composite z-score: -0.118
[18]
  composite z-score: 0.453
[19]
  composite z-score: 0.224
[20]
  composite z-score: -0.163

## O=C1O[C@H](c2ccccc2)[C@H](c2ccccc2)N2[C@H]1[C@@H](C(=O)N1CCCCCCC1)[C@]1(C(=O)Nc3ccc(C#CC4=CCCCC4)cc31)[C@H]2c1ccc(O)cc1
[1]
  composite z-score: 3.8
[2]
  composite z-score: 2.87
[3]
  composite z-score: 1.05
[4]
  composite z-score: 1.46
[5]
  composite z-score: 1.84
[6]
  composite z-score: 2.87
[7]
  composite z-score: 1.54
[8]
  z-score: 0.805 (inactive)
[9]
  composite z-score: 3.41
[10]
  composite z-score: 2.58
[11]
  composite z-score: 1.56
[12]
  z-score: -0.177 (inactive)
[13]
  z-score: 0.218 (inactive)
[14]
  z-score: 0.791 (inactive)
[15]
  composite z-score: 5.19
[16]
  z-score: 1.26 (inactive)
[17]
  composite z-score: 1.91
[18]
  composite z-score: 2.3
[19]
  composite z-score: 1.02
[20]
  composite z-score: 1.47

## COCCCNC(=O)[C@@]1(Sc2ccc(C)cc2)CC(=O)N(Cc2ccccc2)[C@@H]1c1ccc(CO)cc1
[1]
  composite z-score: 0.178
[2]
  composite z-score: 0.685
[3]
  composite z-score: 0.0431
[4]
  composite z-score: 0.738
[5]
  composite z-score: -0.774
[6]
  composite z-score: 0.505
[7]
  composite z-score: -0.233
[8]
  z-score: -1.53 (inactive)
[9]
  composite z-score: -0.217
[10]
  composite z-score: 0.0347
[11]
  composite z-score: 0.983
[12]
  z-score: -0.0867 (inactive)
[13]
  z-score: 0.163 (inactive)
[14]
  z-score: -0.455 (inactive)
[15]
  composite z-score: 2.66
[16]
  z-score: -0.0977 (inactive)
[17]
  composite z-score: -0.27
[18]
  composite z-score: -0.408
[19]
  composite z-score: -0.0703
[20]
  composite z-score: 0.03

## CC1CC/C=C\[C@H]2OC34C=CCN(Cn5nnc6ccccc65)C(=O)[C@H]3N(CCCO)C(=O)[C@@H]4C2C(=O)O1 (stereo not given in full)
[1]
  composite z-score: 0.536
[2]
  composite z-score: -1.14
[3]
  composite z-score: -0.0973
[4]
  composite z-score: -0.988
[5]
  composite z-score: -0.955
[6]
  composite z-score: 1.38
[7]
  composite z-score: 1.57
[8]
  z-score: -0.275 (inactive)
[9]
  composite z-score: -0.474
[10]
  composite z-score: -0.196
[11]
  composite z-score: -0.749
[12]
  z-score: 0.175 (inactive)
[13]
  z-score: -0.463 (inactive)
[14]
  z-score: 0.203 (inactive)
[15]
  composite z-score: 0.389
[16]
  z-score: 1.82 (inactive)
[17]
  composite z-score: -0.0499
[18]
  composite z-score: -0.511
[19]
  composite z-score: 0.0174
[20]
  composite z-score: -0.192

## O=C1C2C=CC(C(O)c3ccc(B(O)O)cc3)N(Nc3ccc([N+](=O)[O-])cc3)C2C(=O)N1c1ccccc1 (stereo not given)
[1]
  composite z-score: -0.28
[2]
  composite z-score: 0.378
[3]
  composite z-score: 0.0121
[4]
  composite z-score: 0.84
[5]
  composite z-score: 1.46
[6]
  composite z-score: 1.56
[7]
  composite z-score: 1.05
[8]
  z-score: 0.663 (inactive)
[9]
  composite z-score: 1.25
[10]
  composite z-score: -0.236
[11]
  composite z-score: 1.26
[12]
  z-score: -26.5 (active)
[13]
  z-score: -16.1 (active)
[14]
  z-score: 0.847 (inactive)
[15]
  composite z-score: 2.54
[16]
  z-score: -0.465 (inactive)
[17]
  composite z-score: 0.143
[18]
  composite z-score: 0.288
[19]
  composite z-score: 1.03
[20]
  composite z-score: 0.105

## CCOC(=O)C[C@H]1[C@H](OC(=O)c2ccccc2-c2ccccc2)[C@@H](NC(=O)c2ccc(-c3ccccc3)cc2)c2cc(OCCCO)ccc2N1C(=O)c1ccccc1
[1]
  composite z-score: -0.491
[2]
  composite z-score: 0.167
[3]
  composite z-score: -0.0428
[4]
  composite z-score: 0.69
[5]
  composite z-score: 0.56
[6]
  composite z-score: 0.106
[7]
  composite z-score: 0.787
[8]
  z-score: -0.172 (inactive)
[9]
  composite z-score: 0.342
[10]
  composite z-score: 0.177
[11]
  composite z-score: 0.997
[12]
  z-score: 0.742 (inactive)
[13]
  z-score: 0.5 (inactive)
[14]
  z-score: 1.7 (inactive)
[15]
  composite z-score: 1.99
[16]
  z-score: 1.04 (inactive)
[17]
  composite z-score: -0.0888
[18]
  composite z-score: 0.603
[19]
  composite z-score: 0.695
[20]
  composite z-score: 0.104

## C=C(CCCC)C(=O)CC[C@H](OC(=O)c1ccccc1-c1ccccc1C(=O)O)c1ccc(CO)o1
[1]
  composite z-score: -0.619
[2]
  composite z-score: 0.779
[3]
  composite z-score: -0.0206
[4]
  composite z-score: 1.16
[5]
  composite z-score: 0.455
[6]
  composite z-score: 0.606
[7]
  composite z-score: 1.25
[8]
  z-score: -0.225 (inactive)
[9]
  composite z-score: 0.367
[10]
  composite z-score: -0.0994
[11]
  composite z-score: 1.55
[12]
  z-score: -0.521 (inactive)
[13]
  z-score: 0.162 (inactive)
[14]
  z-score: 0.437 (inactive)
[15]
  composite z-score: 1.99
[16]
  z-score: 0.251 (inactive)
[17]
  composite z-score: -0.132
[18]
  composite z-score: 1.35
[19]
  composite z-score: 1.06
[20]
  composite z-score: -0.065

## CCCC[C@H]1OB(O)C[C@H]2C1=C(C)Cn1c(=O)n(-c3ccccc3)c(=O)n12
[1]
  composite z-score: -0.396
[2]
  composite z-score: 0.383
[3]
  composite z-score: -0.116
[4]
  composite z-score: 0.365
[5]
  composite z-score: 0.585
[6]
  composite z-score: -0.0946
[7]
  composite z-score: 0.129
[8]
  z-score: -0.127 (inactive)
[9]
  composite z-score: 0.292
[10]
  composite z-score: -0.0237
[11]
  composite z-score: 0.414
[12]
  z-score: 0.585 (inactive)
[13]
  z-score: 1.19 (inactive)
[14]
  z-score: 0.261 (inactive)
[15]
  composite z-score: 0.262
[16]
  z-score: -0.314 (inactive)
[17]
  composite z-score: -0.119
[18]
  composite z-score: 0.688
[19]
  composite z-score: 0.37
[20]
  composite z-score: -0.113
